Bioassay records as filed in PubChem BioAssay.
MBD2 inh – inhibitors of MBD2 binding to methylated DNA, primary screen, biochemical, TR-FRET, DNA-binding domain, human | MBD2 binding to methylated oligonucleotide | 370,000 tested, 0.31% active | inhibition, % at 4.4 µM | AID 686964, 2013 | Methyl-CpG-binding domain protein 2 (Homo sapiens), Q9UBB5; in the data active = inhibition above about 13%
DNMT1 inh – human DNMT1 methyltransferase inhibitors, primary screen, biochemical, molecular beacon, fluorescence, HinP1I cleavage, uHTS. inhibition (reported as % activation of signal), % at 10 µM. 360,000 tested, 0.83% active; in the data active = inhibition above about 50%
Target sequence (P26358 504-1616 limits assumed): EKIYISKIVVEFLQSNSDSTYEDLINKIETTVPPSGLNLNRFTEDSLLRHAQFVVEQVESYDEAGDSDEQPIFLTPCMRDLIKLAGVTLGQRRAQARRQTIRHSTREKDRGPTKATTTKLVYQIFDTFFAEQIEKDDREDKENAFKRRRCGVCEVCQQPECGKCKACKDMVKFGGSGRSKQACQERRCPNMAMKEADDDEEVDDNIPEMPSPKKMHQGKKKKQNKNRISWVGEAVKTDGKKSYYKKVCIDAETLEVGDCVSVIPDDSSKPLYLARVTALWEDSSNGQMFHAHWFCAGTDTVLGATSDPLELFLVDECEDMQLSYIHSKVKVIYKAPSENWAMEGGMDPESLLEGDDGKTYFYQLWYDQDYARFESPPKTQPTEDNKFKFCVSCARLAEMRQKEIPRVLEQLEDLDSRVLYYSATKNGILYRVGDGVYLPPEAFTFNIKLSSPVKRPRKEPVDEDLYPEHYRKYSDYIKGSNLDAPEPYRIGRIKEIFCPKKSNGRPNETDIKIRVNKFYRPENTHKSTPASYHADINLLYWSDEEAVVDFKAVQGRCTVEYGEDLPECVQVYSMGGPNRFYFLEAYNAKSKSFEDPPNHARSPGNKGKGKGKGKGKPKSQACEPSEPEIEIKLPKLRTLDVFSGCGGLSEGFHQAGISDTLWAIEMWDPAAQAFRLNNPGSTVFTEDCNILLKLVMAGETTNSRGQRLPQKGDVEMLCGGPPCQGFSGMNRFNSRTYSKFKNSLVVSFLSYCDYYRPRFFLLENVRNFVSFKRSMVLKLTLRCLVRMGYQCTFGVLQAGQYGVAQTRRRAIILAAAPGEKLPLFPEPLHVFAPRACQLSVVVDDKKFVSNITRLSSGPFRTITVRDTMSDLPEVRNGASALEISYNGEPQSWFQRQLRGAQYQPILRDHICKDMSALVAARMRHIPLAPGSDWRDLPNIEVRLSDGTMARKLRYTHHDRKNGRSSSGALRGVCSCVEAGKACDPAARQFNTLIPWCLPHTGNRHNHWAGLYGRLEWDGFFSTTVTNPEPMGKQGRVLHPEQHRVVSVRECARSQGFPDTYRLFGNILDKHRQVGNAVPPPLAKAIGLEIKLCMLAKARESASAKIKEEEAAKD
LEDGF integ inh – blockers of LEDGF/p75-dependent integrase strand transfer – biochemical, TR-FRET, high throughput, primary screen. 370,000 tested, 0.64% active. TR-FRET IN-LEDGF/p75 DNA integration, Eu/Cy5. AID 743269, 2014. inhibition, % at 3.7 µM;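 active = inhibition above the screen-wide mean plus 3 SD, cut at about 13% in these data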;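 also: signal is the Cy5 over europium emission ratio at 671 and 618 nm; 0% = plate median of compound wells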
UHRF1 MBD2 ctr – UHRF1 methylated DNA binding inhibitors, primary screen, counter-screen for MBD2 inhibitor project, biochemical, TR-FRET, human UHRF1, single concentration | E3 ubiquitin-protein ligase UHRF1 (Homo sapiens), Q96T88 | UHRF1 binding to methylated oligo | inhibition, % at 4.4 µM | 370,000 tested, 0.75% active | AID 687016, 2013; in the data active = inhibition above about 21%;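 also: UHRF1 SRA domain binding a hemimethylated CpG hairpin DNA probe; 0% = median of test compound wells and 100% = reference inhibitor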
PG9 binder – binders of HIV-1 gp120 antibody PG9, primary screen, biochemical, TR-FRET. HIV-1 gp120 / PG9 antibody interaction. TR-FRET gp120-PG9 antibody binding. inhibition, % at 6.7 µM. 360,000 tested, 0.43% active. AID 624416, 2012; in the data active = inhibition above about 8.5%
rCAG binder – binders of r(CAG) RNA repeats, primary screen, biochemical, fluorescence. r(CAG) RNA repeat, TO-PRO-1 dye displacement fluorescence. inhibition, % at 3 µM. 370,000 tested, 1.3% active;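 active = inhibition above the plate cutoff, the mean of all test compounds on that plate plus 3 SD, cut at about 35% in these data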;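 also: 0% = DMSO alone and 100% = 100 µM mitoxantrone as full dye displacement; higher means more dye released from RNA so lower well fluorescence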
Active calls of the source: *; i = inactive; · = no result shown. An excerpt weighted towards active compounds, which were near 3.5% of everything screened.

SMILES | MBD2 inh | DNMT1 inh | LEDGF integ inh | UHRF1 MBD2 ctr | PG9 binder | rCAG binder
COc1cccc(/C=N/NC(=O)c2cc3cc([N+](=O)[O-])ccc3s2)c1O | 2 | 99* | 1 | -4 | 0 | 15
CC(=O)Nc1ccc(C(=O)NCCc2ccccc2)cc1 | 3 | -1 | 1 | 21* | 0 | -2
CN(CCO)c1ccc(C=NNc2ccc([N+](=O)[O-])cc2S(=O)(=O)Nc2ccccc2C(=O)O)cc1 | -3 | -32 | 4 | -3 | -2 | 91*
O=C(CCCCN1CCCCC1)c1ccccc1 | -3 | 0 | -7 | 1 | 0 | -4
Oc1[nH]c2ccccc2c1N=Nc1nc2ccccc2s1 | -5 | 2 | 5 | 2 | 1 | 4
Cc1ccc2cc(CN(CC3CCCO3)S(=O)(=O)c3ccccc3)c3nnnn3c2c1 (stereo not given) | -6 | -4 | -2 | 21* | 0 | -1
CCCCN(C)c1c(C)nc2ccc(C(=O)Nc3cc(-c4ccccc4)ccc3OC)cn12 | -11 | -28 | 0 | 0 | 1 | 7
CCOC(=O)N1CCN(C(=O)C[C@H]2C[C@@]3(C(=O)OC)C(=C[C@H](C(C)C)O[C@@H]3C3CC3)N(Cc3cccc4ccccc34)C2=O)CC1 | 1 | · | -4 | 3 | · | 5
CSc1ncccc1C(=O)N1CCCC(N2CCN(c3ccccc3C)CC2)C1 (stereo not given) | -2 | 5 | 9 | 2 | -3 | -3
CN1Cc2nnn(Cc3ccccc3)c2-c2ccccc2S1(=O)=O | 2 | · | -2 | 0 | · | 1
COC(=O)C1=CO[C@@H](O[C@@H]2O[C@H](CO)[C@@H](O)[C@H](O)[C@H]2O)C2C1CC(O)O[C@H]2C (stereo not given in full) | -5 | 6 | -2 | -3 | 0 | -1
O=C(O)c1ccc(N/N=C/C=C/c2ccccc2)cc1 | 2 | 3 | 0 | 21* | -5 | 9
Cc1ccc(C(=O)N/C(=C/c2ccc(F)cc2)C(=O)NCc2ccncc2)cc1 | 3 | 1 | 2 | 23* | -2 | 1
N#C/C(=C\c1c(N2CCCCCC2)nc2ccccn2c1=O)C(=O)NC1CCS(=O)(=O)C1 (stereo not given) | 12 | 3 | 2 | 24* | -2 | 1
Cc1cccc(OCCCn2c(=O)oc3ccc(C)cc32)c1 | 11 | 1 | 12 | 25* | 2 | -5
Cc1ccc(Nc2nc(C)c3c(n2)CC(C)CC3=O)c(C)c1 (stereo not given) | -6 | 0 | -1 | 28* | -2 | -6
CCOC(=O)c1nc(NNC(=O)c2ccc([N+](=O)[O-])cc2)sc1C | -5 | -3 | 0 | -4 | -5 | 37*
COC(=O)c1ccc2nc(-c3cccc(Cl)c3)c(CC3CCCCC3)n2c1 | 5 | · | 5 | 22* | -1 | 8
CCC(C(=O)NCc1ccco1)N(C(=O)CNS(=O)(=O)c1ccc(F)cc1)c1ccccc1F (stereo not given) | 4 | -3 | -2 | -1 | 0 | -2
CCCN(CC(=O)Nc1ccccc1OC)Cc1c(O)ccc2ccccc12 | -2 | 2 | -1 | 0 | -1 | 2
CC(=NNC(=O)CSc1nnc(-c2ccc(C(C)(C)C)cc2)n1-c1ccccc1)c1cccc2ccccc12 | 4 | · | -2 | -1 | · | 12
CCc1nc2ccc(C(=O)Nc3cc(-c4ccccc4)ccc3OC)cn2c1N(C=O)CCC(C)C | 1 | -7 | -2 | 2 | -1 | 7
COc1ccc2noc3c2c1C(=O)c1ccccc1-3 | -7 | 187* | 9 | -8 | -7 | i
Cc1cccc(OC(C)C(=O)Nc2nccs2)c1 (stereo not given) | -4 | 4 | -3 | 0 | -1 | -7
CC(=O)c1cccc(NC(=O)C2(c3ccccc3)CC2(Cl)Cl)c1 (stereo not given) | 4 | -1 | -1 | 25* | -1 | 0
SMILES | MBD2 inh | DNMT1 inh | LEDGF integ inh | UHRF1 MBD2 ctr | PG9 binder | rCAG binder
CCc1nnc(NS(=O)(=O)c2ccc(NC(=S)NC(=O)/C=C/c3ccc(OC)cc3)cc2)s1 | -1 | -3 | -4 | 1 | -3 | 10
CCOC(=O)C1CCC(=O)N1Cc1c[nH]c2ccccc12 (stereo not given) | 0 | -4 | 2 | 0 | -1 | 2
Cc1ccc(C(=O)Nc2ccc(O)c(C(=O)O)c2)o1 | 4 | 0 | 1 | 44* | -2 | 8
CCCCOc1ccc(NC(=O)CN2CCN(CC)CC2)cc1 | 1 | -4 | 0 | -1 | 1 | -7
CCN(C(=O)c1nn(-c2ccc(OC)cc2)c(=O)c2c1c1ccccc1n2C)c1ccc(OC)cc1 | 7 | 3 | -1 | 22* | 0 | 0
O=C(C[C@@H]1C/C=C\CC[C@H](Cc2ccc(F)cc2)C(=O)OC[C@@H](Cc2ccccc2)NC1=O)NCCO | 8 | -4 | 1 | 21* | -1 | 2
CCOC(=O)C1(CCOC)CCN(C(=O)c2ccccc2-c2cccc(C)c2)CC1 | 4 | -1 | 1 | 23* | -4 | -4
COc1ccc(Br)c(C=O)c1OS(=O)(=O)c1ccc(C)cc1 | -1 | 5 | 16* | -2 | 0 | 4
O=C(COC(=O)CCc1c[nH]c2ccccc12)NCc1ccc2c(c1)OCO2 | -1 | -4 | 3 | 64* | -1 | -3
O=C(/C=C/c1ccco1)Nc1cccc2cccnc12 | 0 | 63* | 7 | -5 | -3 | 7
Cc1ccc(Nc2nnc(SCC(=O)NCc3ccco3)s2)cc1 | -2 | 4 | 5 | 1 | 1 | 5
COc1c2occc2cc2ccc(=O)oc12 | -1 | 3 | 0 | -3 | 1 | 0
COc1ccc(/C=C(\C#N)C(=O)Nc2cccnc2)cc1 | 1 | 5 | -1 | -1 | -2 | -3
COC(=O)c1ccc(NC(=O)C2CCCN2C(=O)OCc2ccccc2)cc1 (stereo not given) | 5 | 2 | 4 | 24* | -2 | 0
O=C(COC(=O)COc1ccccc1)Nc1ncc([N+](=O)[O-])s1 | 2 | 39 | 32* | 7 | -1 | 34
O=C(O)COc1cccc(/C=C2/SC(=S)N(Cc3ccccc3)C2=O)c1 | 5 | 11 | 7 | 8 | -2 | 52*
